About 2,000 (36%) of roughly 5,500 compounds were called active. Not shown: some 18% with an inconclusive outcome. Cut-off read from the data, not from the text of the source: active = normalized growth mostly below about 0.91 (no sharp cut-off); inconclusive = no clear call, values can overlap the other calls; inactive = mostly above about 0.92. The list shows a part of the results.
Assay: chemical genetic growth profiling, strain panel (AID 1159580);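 note: tested at 20 µM; growth read once vehicle control cultures reached saturation at 30 °C; 1 = growth at the plate median or of vehicle wells; lower values mean less growth of the strain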
Details: growth OD

Measured: normalized growth

COc1cccc2c1cc([N+](=O)[O-])c1c(C(=O)O)cc3c(c12)OCO3
inactive: S. cerevisiae deletion strains, locus YJR066W, strain TOR1, active compounds read low 0.912 | S. cerevisiae deletion strains, locus YJR075W, strain HOC1, active compounds read low 1.04 | S. cerevisiae deletion strains, locus YKL009W, strain mrt4, active compounds read low 0.967 | S. cerevisiae deletion strains, locus YKL068W, active compounds read low 1.01 | S. cerevisiae deletion strains, locus YKL085W, strain MDH1 (second series), active compounds read low 0.999 | S. cerevisiae deletion strains, locus YKL085W, strain MDH1, active compounds read low 0.999 | S. cerevisiae deletion strains, locus YKL160W, strain elf1, active compounds read low 1.01 | S. cerevisiae deletion strains, locus YKL190W, strain CNB1, active compounds read low 1.02 | S. cerevisiae deletion strains, locus YKR001C, strain vps1, active compounds read low 1.03 | S. cerevisiae deletion strains, locus YKR026C, strain gcn3, active compounds read low 1.02 | S. cerevisiae deletion strains, locus YKR091W, strain srl3, active compounds read low 1.02 | S. cerevisiae deletion strains, locus YLL001W, strain dnm1, active compounds read low 1.01 | S. cerevisiae deletion strains, locus YLL026W, active compounds read low 1.01 | S. cerevisiae deletion strains, locus YLL041C, strain sdh2, active compounds read low 1.01 | S. cerevisiae deletion strains, locus YLR027C, strain aat2, active compounds read low 1.02 | S. cerevisiae deletion strains, locus YLR039C, strain RIC1, active compounds read low 1.06 | S. cerevisiae deletion strains, locus YLR058C, strain SHM2, active compounds read low 1.01 | S. cerevisiae deletion strains, locus YLR102C, strain apc9, active compounds read low 1.02 | S. cerevisiae deletion strains, locus YLR113W, strain HOG1, active compounds read low 0.971 | S. cerevisiae deletion strains, locus YLR221C, strain rsa3, active compounds read low 1.02 | S. cerevisiae deletion strains, locus YLR258W, strain gsy2, active compounds read low 1.03 | S. cerevisiae deletion strains, locus YLR262C, strain YPT6 (second series), active compounds read low 1 | S. cerevisiae deletion strains, locus YLR262C, strain YPT6, active compounds read low 1.07 | S. cerevisiae deletion strains, locus YLR268W, strain sec22, active compounds read low 1.06 | S. cerevisiae deletion strains, locus YLR320W, strain mms22, active compounds read low 1.02 | S. cerevisiae deletion strains, locus YLR330W, strain CHS5, active compounds read low 1.02 | S. cerevisiae deletion strains, locus YLR342W, strain FKS1 (second series), active compounds read low 0.989 | S. cerevisiae deletion strains, locus YLR342W, strain FKS1, active compounds read low 1.04 | S. cerevisiae deletion strains, locus YLR357W, strain rsc2, active compounds read low 1.01 | S. cerevisiae deletion strains, locus YLR370C, strain arc18, active compounds read low 1.03 | S. cerevisiae deletion strains, locus YLR371W, strain rom2, active compounds read low 1.03 | S. cerevisiae deletion strains, locus YLR384C, strain iki3, active compounds read low 1 | S. cerevisiae deletion strains, locus YLR418C, strain cdc73, active compounds read low 1.01 | S. cerevisiae deletion strains, locus YML016C, strain PPZ1, active compounds read low 1.01 | S. cerevisiae deletion strains, locus YML032C, strain rad52, active compounds read low 0.99 | S. cerevisiae deletion strains, locus YML120C, strain ndi1, active compounds read low 1.02 | S. cerevisiae deletion strains, locus YML124C, strain tub3, active compounds read low 1.01 | S. cerevisiae deletion strains, locus YMR058W, strain fet3, active compounds read low 1.02 | S. cerevisiae deletion strains, locus YMR078C, strain ctf18, active compounds read low 1.02 | S. cerevisiae deletion strains, locus YMR125W, strain sto1, active compounds read low 1.03 | S. cerevisiae deletion strains, locus YMR129W, active compounds read low 1.02 | S. cerevisiae deletion strains, locus YMR205C, strain PFK2, active compounds read low 1.05 | S. cerevisiae deletion strains, locus YMR223W, strain ubp8, active compounds read low 1.01 | S. cerevisiae deletion strains, locus YMR231W, strain pep5, active compounds read low 1.03 | S. cerevisiae deletion strains, locus YMR307W, strain GAS1, active compounds read low 0.988 | S. cerevisiae deletion strains, locus YNL067W, strain RPL9B, active compounds read low 1.04 | S. cerevisiae deletion strains, locus YNL071W, strain lat1, active compounds read low 1.02 | S. cerevisiae deletion strains, locus YNL183C, strain NPR1, active compounds read low 0.917 | S. cerevisiae deletion strains, locus YNL209W, strain ssb2, active compounds read low 1.02 | S. cerevisiae deletion strains, locus YNL233W, strain BNI4, active compounds read low 1.03 | S. cerevisiae deletion strains, locus YNL248C, strain rpa49, active compounds read low 1.01 | S. cerevisiae deletion strains, locus YNL250W, strain rad50, active compounds read low 1.01 | S. cerevisiae deletion strains, locus YNL271C, strain bni1, active compounds read low 1.01 | S. cerevisiae deletion strains, locus YNL298W, strain CLA4, active compounds read low 0.97 | S. cerevisiae deletion strains, locus YNL307C, strain MCK1, active compounds read low 1.03 | S. cerevisiae deletion strains, locus YNL322C, strain KRE1 (second series), active compounds read low 1.01 | S. cerevisiae deletion strains, locus YNL322C, strain KRE1, active compounds read low 1 | S. cerevisiae deletion strains, locus YNR049C, strain mso1, active compounds read low 1.02 | S. cerevisiae deletion strains, locus YNR052C, strain pop2, active compounds read low 1 | S. cerevisiae deletion strains, locus YOL006C, strain TOP1, active compounds read low 1.09 | S. cerevisiae deletion strains, locus YOL012C, strain htz1 1.07 | S. cerevisiae deletion strains, locus YOL147C, strain pex11, active compounds read low 1.01 | S. cerevisiae deletion strains, locus YOR001W, strain rrp6, active compounds read low 1.01 | S. cerevisiae deletion strains, locus YOR061W, strain CKA2, active compounds read low 1.02 | S. cerevisiae deletion strains, locus YOR069W, strain VPS5, active compounds read low 1.01 | S. cerevisiae deletion strains, locus YOR070C, strain gyp1, active compounds read low 1.01 | S. cerevisiae deletion strains, locus YOR080W, strain dia2, active compounds read low 1.02 | S. cerevisiae deletion strains, locus YOR083W, strain WHI5, active compounds read low 1 | S. cerevisiae deletion strains, locus YOR106W, strain vam3, active compounds read low 1.01 | S. cerevisiae deletion strains, locus YOR136W, strain idh2, active compounds read low 1.02 | S. cerevisiae deletion strains, locus YOR144C, strain elg1, active compounds read low 1.01 | S. cerevisiae deletion strains, locus YOR184W, strain ser1, active compounds read low 1 | S. cerevisiae deletion strains, locus YOR231W, strain MKK1, active compounds read low 0.928 | S. cerevisiae deletion strains, locus YOR265W, strain rbl2, active compounds read low 1.01 | S. cerevisiae deletion strains, locus YOR270C, strain vph1, active compounds read low 1.04 | S. cerevisiae deletion strains, locus YOR290C, strain snf2, active compounds read low 0.995 | S. cerevisiae deletion strains, locus YOR316C, strain cot1, active compounds read low 1.02 | S. cerevisiae deletion strains, locus YPL051W, strain arl3, active compounds read low 1.01 | S. cerevisiae deletion strains, locus YPL055C, strain LGE1, active compounds read low 1.04 | S. cerevisiae deletion strains, locus YPL078C, strain atp4, active compounds read low 1.01 | S. cerevisiae deletion strains, locus YPL106C, strain sse1, active compounds read low 1.03 | S. cerevisiae deletion strains, locus YPL240C, strain hsp82, active compounds read low 1.01 | S. cerevisiae deletion strains, locus YPL241C, strain CIN2, active compounds read low 1.01 | S. cerevisiae deletion strains, locus YPL256C, strain CLN2, active compounds read low 0.926 | S. cerevisiae deletion strains, locus YPR119W, strain clb2, active compounds read low 1.02 | S. cerevisiae deletion strains, locus YPR141C, strain kar3, active compounds read low 1.02 | S. cerevisiae deletion strains, locus YPR163C, strain tif3, active compounds read low 1.02 | S. cerevisiae deletion strains, locus YPR167C, strain met16, active compounds read low 1.02 | S. cerevisiae deletion strains, strain wtn01, active compounds read low 1.05 | S. cerevisiae strains, strain wild type, active compounds read low 1.02
